# Assay results as given in PubChem BioAssay AID504523 (Broad Institute, 2011).
# Where “and” joins values, the source holds several entries; their conditions need not be identical. Equal entries are not always repeated. About 490 (0.14%) of roughly 340,000 compounds were called active. This is one part of a sample in which actives are shown more often than they occur. Cut-off read from the data, not from the text of the source: active = inhibition above about 12%; inconclusive = no clear call, values can overlap the other calls; inactive = below about 7.3%. The source holds several records for some structures; these can differ, active in one and inactive in another.
# Target: Kelch-like ECH-associated protein 1 (Homo sapiens) (UniProt Q14145)
# Experiment: disruptors of Keap1 binding to Nrf2 – biochemical, fluorescence polarization, single point, primary screen (AID 504523);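 note: human Keap1 Kelch domain with fluorescein labeled Nrf2 9mer peptide probe; 0% = neutral control wells and 100% = peptide positive control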
# Settings: Keap1 Kelch-Nrf2 peptide fluorescence polarization, 1536-well; at 9.4 µM; stronger effect = higher value
# Chain of Kelch-like ECH-associated protein 1 (Homo sapiens) (Q14145 whole entry, looked up, the tested form may be a part): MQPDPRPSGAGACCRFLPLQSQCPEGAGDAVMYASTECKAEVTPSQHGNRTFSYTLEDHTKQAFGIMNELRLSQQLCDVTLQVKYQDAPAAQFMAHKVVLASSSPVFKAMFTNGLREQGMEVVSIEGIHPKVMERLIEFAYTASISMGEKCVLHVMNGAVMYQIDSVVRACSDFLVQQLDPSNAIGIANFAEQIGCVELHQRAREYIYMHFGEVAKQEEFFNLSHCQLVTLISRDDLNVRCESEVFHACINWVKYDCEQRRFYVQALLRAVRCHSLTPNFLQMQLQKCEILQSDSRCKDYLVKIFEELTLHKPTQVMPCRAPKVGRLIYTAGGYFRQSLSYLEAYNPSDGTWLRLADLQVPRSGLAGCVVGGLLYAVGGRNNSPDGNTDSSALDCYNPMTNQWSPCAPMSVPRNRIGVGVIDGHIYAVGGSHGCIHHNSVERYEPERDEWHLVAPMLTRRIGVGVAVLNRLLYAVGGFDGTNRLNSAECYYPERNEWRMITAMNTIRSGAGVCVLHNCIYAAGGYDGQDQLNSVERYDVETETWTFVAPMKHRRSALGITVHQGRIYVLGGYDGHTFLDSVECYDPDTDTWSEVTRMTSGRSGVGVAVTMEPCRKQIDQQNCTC
row,Compound,inhibition
1,Nc1ccccc1SC(C[N+](=O)[O-])c1ccccc1 (stereo not drawn),-4.52% (inactive)
2,CC(Sc1nnc(C2CC2)n1C1CC1)C(=O)Nc1ccc(C(N)=O)cc1 (stereo not drawn),-1.4% (inactive)
3,CN1c2ccc([N+](=O)[O-])cc2C(C)(C)C12C=Cc1cc(C(=O)O)ccc1O2 (stereo not drawn),4.39% (inactive)
4,COc1ccc(-c2nonc2NC(=O)c2oc3ccc(F)cc3c2C)cc1OC,4.52% (inactive)
5,Cc1ccc(Nc2cc(C)nc3c(C)ccc([N+](=O)[O-])c23)cc1,-0.384% (inactive)
6,COCCCNC(=O)C1CCC(CNS(=O)(=O)c2ccc(OC)cc2)CC1 (stereo not drawn),0.471% (inactive)
7,COc1cc(/C=N/N=C(\N)c2nonc2N)cc(OC)c1OC,1.13% (inactive)
8,Cc1nc(SCC(=O)NC2CCCCC2C)c(C#N)c(C)c1C (stereo not drawn),-1.86% (inactive)
9,CCN(CC)Cc1c(C(=O)N/N=C/c2cccc(OCc3ccc(F)cc3)c2)nnn1-c1nonc1N,2.94% (inactive)
10,CC(C(=O)O)N1C(=O)c2cccc3cccc1c23 (stereo not drawn),-0.759% (inactive)
11,O=c1cnnc(Nc2ccccc2F)[nH]1,-0.638% (inactive)
12,O=C1CCCCC1Sc1ccc(Cl)cc1[N+](=O)[O-] (stereo not drawn),1.45% (inactive)
13,Cc1ccc(S(=O)(=O)CCC(=O)OCC(=O)N(C)Cc2ccccc2)cc1,-7.11% (inactive)
14,CN/C(=C\[N+](=O)[O-])NCCSCc1csc(CN(C)C)n1,-2.6% (inactive)
15,Cc1nn(C)cc1N1C(=O)c2cccc3c(N)ccc(c23)C1=O,71% (active)
16,O=C(OCC(=O)N(CCc1ccccc1)Cc1ccccc1)c1ccccc1[N+](=O)[O-],1% (inactive)
17,Oc1ccc(-c2nc3ccccc3nc2-c2ccc(O)cc2O)c(O)c1,5.29% (inactive)
18,Cc1ccc2nc(NC(=O)C3CSC4(C)CCC(=O)N34)sc2c1 (stereo not drawn),-0.772% (inactive)
19,COc1ccccc1CCNC(=O)CN1C(=O)NC2(CCCC2)C1=O,-5.6% (inactive)
20,CCOC(=O)CC(NC(=O)C1c2ccccc2Oc2ccccc21)c1ccc(C)cc1 (stereo not drawn),-0.485% (inactive)
21,CCN1/C(=C\c2ccc3ccccc3[n+]2CC)Sc2cc(C)ccc21,15.5% (active)
22,COC(=O)c1ccc(COC(=O)c2c(C)nn(Cc3ccccc3Cl)c2Cl)o1,5.7% (inactive)
23,CCC1CCc2c(sc(NC(C)=O)c2C#N)C1 (stereo not drawn),-1.96% (inactive)
24,COc1ccc(S(=O)(=O)n2nc(C)c(S(=O)(=O)N3CCOCC3)c2C)cc1,-1.09% (inactive)
25,COc1ccc(CNCCCO)cc1OC,-3.09% (inactive)

row,Compound,inhibition
1,CCCCNC(=O)C1CCCN(S(=O)(=O)c2ccc(S(=O)(=O)NCC(C)C)cc2)C1 (stereo not drawn),-0.397% (inactive)
2,Cc1noc(C)c1COC(=O)Cn1c(C)nc2ccccc21,1.41% (inactive)
3,CC(C)C[C@H](NC(=O)C1CCC(CNC(=O)[C@@H]2CCCN2C(=O)OC(C)(C)C)CC1)C(=O)O (stereo partly drawn),0.427% (inactive)
4,Cn1nc(-c2ccccc2)c(CSc2cccc(Cl)c2)c1Cl,1.6% (inactive)
5,CC1=NNC(=O)C1CC(=O)N/N=C/c1ccncc1 (stereo not drawn),2.78% (inactive)
6,CCCCCNC(=O)C1c2ccccc2Oc2ccccc21,-1.43% (inactive)
7,CN(CCOc1ccc(CC2SC(=O)NC2=O)cc1)c1ccccn1 (stereo not drawn),44.6% (active) and -1.69% (inactive)
8,Nc1c(C(=O)O)cnn1-c1ccccc1,1.79% (inactive)
9,CCS(=O)(=O)Nc1ccc(C(=O)NCCSc2ccccc2)cc1,-1.14% (inactive)
10,CC(O)c1ccc(OCCN(C)c2ccccn2)cc1 (stereo not drawn),2.21% (inactive)
11,COC(=O)C1=C(C)NC2=C(C(=O)c3ccccc32)C1c1ccc(-c2ccc(C(=O)O)cc2)o1 (stereo not drawn),-21.3% (inactive)
12,O=C1c2cccc3c([N+](=O)[O-])ccc(c23)C(=O)N1CC1CCCO1 (stereo not drawn),-6.02% (inactive)
13,COc1ccc(/C=N/Nc2ncnc3sc4c(c23)CCCC4)cc1O,-9.16% (inactive)
14,CCOC(=O)c1c(NC(=O)CSc2nnc(CNc3ccc(C)cc3C)o2)sc(C)c1C,3.69% (inactive)
15,Cc1ccc(CC2CC(=O)N(c3nc(C)cc(C)n3)C2=O)cc1 (stereo not drawn),1.11% (inactive)
16,CN(Cc1nc2ccccc2c(=O)[nH]1)Cc1cc(=O)oc2ccc3ccccc3c12,-4.19% (inactive)
17,COc1cc(OC)cc(C(=O)NCCCn2ccnc2)c1,-6.37% (inactive)
18,C=C(C)C1CC=C(C)/C(=N\NC(=O)CNc2ccccc2OC)C1 (stereo not drawn),0.164% (inactive)
19,c1ccc(-c2cn3c(n2)CCc2ccc4cccnc4c2-3)cc1,0.967% (inactive)
20,S=c1nc2ccccc2c2nc(-c3cccnc3)[nH]n12,-0.541% (inactive)
21,S=C(Nc1cccnc1)Nc1ccccn1,0.955% (inactive)
22,Cn1c(=O)c2c(SCC(=O)N3CCOCC3)nc(C3CC3)nc2n(C)c1=O,-7.01% (inactive)
23,Cc1ccc(CNC(=O)C2(C(F)(F)F)C/C(=C\Cc3ccccc3)CCCO2)o1 (stereo not drawn),-4.24% (inactive)
24,CCCN(CCC)C(=O)C1c2ccccc2Oc2ccccc21,56.3% (active)
25,Cc1cc(C)nc(N2C(=O)CC(Cc3ccccc3)C2=O)n1 (stereo not drawn),2.94% (inactive)

row,Compound,inhibition
1,COC1=CC(=O)OC(C)(c2ccccc2)C1 (stereo not drawn),1.18% (inactive)
2,CCOC(=O)C1(Cc2ccc(Cl)cc2)CCN(C(=O)C2=NNC(=O)CC2)CC1,0.91% (inactive)
3,O=C(NCc1cccs1)C1CCN(S(=O)(=O)c2ccc3c(c2)OCCO3)CC1,-2.29% (inactive)
4,CCCC(=O)Nc1ccc(C(=O)NCCCn2ccnc2)cc1,6% (active)
5,O=C(NCc1ccncc1)C(=O)NCc1ccco1,-3.77% (inactive)
6,CCCCC(=O)Nc1ccc(C(=O)NCCCn2ccnc2)cc1,-4.02% (inactive)
7,COC(C[C@H](O)CC(=O)COCc1ccccc1)OC,-0.107% (inactive)
8,O=C1[C@H]2[C@@H](c3ccc(F)cc3)N3C(=O)N(c4ccc(C(F)(F)F)cc4)C(=O)[C@@]3(Cc3ccccc3)[C@H]2C(=O)N1C1CCCCC1,-3.09% (inactive)
9,O=C(Cc1ccc(Cl)cc1)NCc1nc(-c2ccccc2)no1,-0.917% (inactive)
10,C=CCn1c(SCc2cccc(F)c2)nc2cc(C(=O)N3CCC(C(N)=O)CC3)ccc2c1=O,-4.14% (inactive)
11,CSCC[C@H](NC(=O)CCCn1nnc2ccccc2c1=O)C(=O)O,-3.2% (inactive)
12,COc1ccccc1NC(=O)CCN1CCN(c2ccc(Cl)cc2)CC1,2.69% (inactive)
13,O=C1CC(c2ccccc2)C(c2ccccc2)=NN1 (stereo not drawn),-8.87% (inactive)
14,COc1ccc(OC)c2[nH]c(=O)c(CCNC(=O)C(=O)c3c[nH]c4ccccc34)cc12,-5.41% (inactive)
15,Cc1ccccc1OCC(=O)NCC(=O)OCC(=O)c1ccc2ccccc2c1,-0.965% (inactive)
16,N#CCc1c[nH]c2ccc([N+](=O)[O-])cc12,0.344% (inactive)
17,CN(C)C(=S)N=c1ssc(=S)n1Cc1ccco1,-0.0433% (inactive)
18,CC1(C)C(C=C(Cl)Cl)C1C(=O)NC(O)C(=O)c1ccccc1 (stereo not drawn),1.65% (inactive)
19,COc1ccccc1CNC(=O)C1Cc2ccccc2C(=O)O1 (stereo not drawn),0.554% (inactive)
20,COc1ccc(S(=O)(=O)N2C[C@H]3CON(C)[C@H]3C[C@H]2c2cccc(Br)c2)cc1,-1.34% (inactive)
21,Oc1cccc(CCc2ccccn2)c1,1.31% (inactive)
22,c1ccc(CN=C2Nc3ccccc3CS2)nc1,-0.423% (inactive)
23,OCCC1CN(Cc2cccc(O)c2)CCN1CCc1ccccc1 (stereo not drawn),-6.53% (inactive)
